Shown are actives, neighbours in structure and some others; about 1.8% of the full set was active somewhere.
A3G deaminase: APOBEC3G DNA deaminase inhibitors, primary screen, biochemical, fluorescence, single-stranded DNA substrate, uHTS. recombinant A3G, ssDNA deamination FAM/TAMRA fluorescence. inhibition, % at 20 µM. DNA dC->dU-editing enzyme APOBEC-3G (Homo sapiens), Q9HC16. AID 493012, 2011. hit rate 0.28% among 330,000;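 active means inhibition of at least 40% at 20 µM, with no more than 30% in the related APOBEC3A deaminase screen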
Target sequence (Q9HC16 whole entry, looked up): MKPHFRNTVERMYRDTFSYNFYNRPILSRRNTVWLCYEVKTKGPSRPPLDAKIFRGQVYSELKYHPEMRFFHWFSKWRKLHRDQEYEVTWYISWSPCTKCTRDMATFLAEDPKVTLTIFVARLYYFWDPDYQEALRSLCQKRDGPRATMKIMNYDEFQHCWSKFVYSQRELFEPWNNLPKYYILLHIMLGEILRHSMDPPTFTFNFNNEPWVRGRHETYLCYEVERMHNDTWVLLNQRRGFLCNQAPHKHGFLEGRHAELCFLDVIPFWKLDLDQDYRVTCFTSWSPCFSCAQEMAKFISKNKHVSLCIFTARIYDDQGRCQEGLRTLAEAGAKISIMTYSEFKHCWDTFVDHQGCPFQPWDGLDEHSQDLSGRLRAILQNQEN
beta cell repl: inducers of MIN6 beta-cell proliferation, primary screen, ATP luminescence, uHTS. MIN6 cells proliferation, ATPlite luminescence, 48 h; cells starved in 0.2% serum; 100% = growth in 10% serum. proliferation, % at 10 µM. hit rate 0.29% among 330,000. AID 2380, 2010;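 active means compounds whose signal lies at least 3.5 SD above the mean of all wells on their plate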
CendR NRP1 mod: modulators of CendR peptide binding to NRP-1, primary screen, biochemical, fluorescence polarization, uHTS | FAM-RPARPAR peptide binding to NRP-1 | inhibition, % at 25 µM | hit rate 0.85% among 360,000;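 active means inhibition or corrected inhibition above about 18%, plus a signal ratio from 0.5 to 1.5, limit read from the data, passing the limit was not always enough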
APOBEC3A inh: APOBEC3A ssDNA deaminase inhibitors, primary screen, selectivity assay for APOBEC3G inhibitor project, biochemical, FAM/TAMRA oligo cleavage fluorescence; DNA dC->dU-editing enzyme APOBEC-3A (Homo sapiens), P31941; recombinant A3A, FAM/TAMRA ssDNA deamination fluorescence; inhibition, % at 20 µM; hit rate 0.41% among 330,000; AID 493011, 2011;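 active means at least 40% inhibition at 20 µM here, with at most 30% in a related deaminase screen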
VLA-4 inh: inhibition in human VLA-4 binding assay, primary screen, VLA-4 allosteric modulator project, MLPCN library, flow cytometry, VLA-4 expressing cells; hit rate 0.2% among 330,000; inhibition, % (about 7 µM as worked out from the volumes in the protocol); AID 2557, 2010; ligand binding flow cytometry; in the data active means inhibition above about 50%
VLA-4 mod pick: retest of VLA-4 allosteric modulators, confirmation, cell-based, cherry-picked plates, U937, HUTS-21 LIBS antibody. hit rate 2% among 1,300. shares compounds with VLA-4 inh. inhibition, % at 6.7 µM. AID 2813, 2010. U937 cells, HUTS-21 LIBS mAb binding, flow cytometry; LDV ligand present at threefold Kd; in the data active means inhibition above about 40%
Hits are given with their value.

Screening O=c1c2[nH]c3cccc(Cl)c3c2ncn1CC1CCCO1 (centres undefined) returned A3G deaminase inactive, beta cell repl inactive, CendR NRP1 mod inactive, APOBEC3A inh inactive, VLA-4 inh inactive and VLA-4 mod pick inactive.
Screening CC(OC(=O)Cn1cnc2c1c(=O)n(C)c(=O)n2C)C(=O)NC1(C#N)CCCCC1 (centres undefined) returned A3G deaminase inactive, beta cell repl inactive, CendR NRP1 mod inactive and APOBEC3A inh inactive.
Screening C/C(=N\NC(=O)c1ccc(Cn2cc(Br)cn2)o1)c1ccc(NC(=O)c2ccoc2C)cc1 returned A3G deaminase inactive, beta cell repl inactive, CendR NRP1 mod inactive and APOBEC3A inh inactive.
Cc1c(NC(=O)CSc2nc(-c3ccco3)cc(C(F)(F)F)n2)c(=O)n(-c2ccccc2)n1C was read as A3G deaminase inactive, beta cell repl inactive, CendR NRP1 mod inactive, APOBEC3A inh inactive, VLA-4 inh 93 and VLA-4 mod pick inactive.
Screening Cc1ccc(S(=O)(=O)N2CC(O)C[C@H]2C(=O)OCC(=O)Nc2ccc(N3CCCCC3)cc2)cc1C (some centres undefined) returned A3G deaminase inactive, beta cell repl inactive, CendR NRP1 mod inactive, APOBEC3A inh inactive and VLA-4 inh inactive.
For CCn1c(C)nc2cc(C(=O)NN=Cc3ccc([N+](=O)[O-])cc3)ccc21 the results were A3G deaminase inactive, beta cell repl inactive, CendR NRP1 mod inactive, APOBEC3A inh inactive and VLA-4 inh inactive.
`Cc1ccc(C(=O)OCC(=O)Nc2cccc(Cl)c2C)c(O)c1` gave A3G deaminase inactive, beta cell repl inactive, CendR NRP1 mod inactive, APOBEC3A inh inactive, VLA-4 inh inactive and VLA-4 mod pick inactive.
For Cc1cc(C)n(/C(=C\N(C)C)C(=O)c2cccc([N+](=O)[O-])c2)n1 the results were A3G deaminase inactive, beta cell repl inactive, CendR NRP1 mod inactive, APOBEC3A inh inactive, VLA-4 inh inactive and VLA-4 mod pick inactive.
For COc1ccc(C(=O)OCC(=O)NCC2CCCCC2)cc1F the results were A3G deaminase inactive, beta cell repl inactive, CendR NRP1 mod inactive and APOBEC3A inh inactive.
COc1cc(CC(=O)OCC(=O)c2ccc3c(c2)OCCO3)cc(OC)c1OC was read as A3G deaminase inactive, beta cell repl inactive, CendR NRP1 mod inactive, APOBEC3A inh inactive, VLA-4 inh 91.0 and VLA-4 mod pick inactive.
`CC(OC(=O)c1cc(=O)c2cc(Cl)ccc2o1)C(=O)N1CCCC1` (centres undefined) gave A3G deaminase inactive, beta cell repl inactive, CendR NRP1 mod inactive and APOBEC3A inh inactive.
Screening CC(OC(=O)c1ccc(O)cc1)C(=O)Nc1cc(C(F)(F)F)ccc1Cl (centres undefined) returned A3G deaminase inactive, beta cell repl inactive, CendR NRP1 mod inactive, APOBEC3A inh inactive, VLA-4 inh inactive and VLA-4 mod pick inactive.
Screening CCC(=O)Nc1ccc(C(=O)COC(=O)Cc2ccsc2)cc1 returned A3G deaminase inactive, beta cell repl inactive, CendR NRP1 mod inactive, APOBEC3A inh inactive and VLA-4 inh inactive.
O=C(O)c1cc(-c2ccc(Cl)c(Cl)c2)n(-c2ccccc2)n1 was read as A3G deaminase inactive, beta cell repl inactive, CendR NRP1 mod inactive, APOBEC3A inh inactive, VLA-4 inh inactive and VLA-4 mod pick inactive.
`Cc1ccccc1CC(=O)Nc1ccc2c(c1)c(=O)n(C)n2-c1ccccc1F` gave CendR NRP1 mod inactive.
Screening O=C(NCCCn1ccnc1)c1ccc(-c2ccccc2)cc1 returned A3G deaminase inactive, beta cell repl inactive, CendR NRP1 mod inactive, APOBEC3A inh inactive, VLA-4 inh inactive and VLA-4 mod pick inactive.
`O=C(c1ccc2nc(N3CCOCC3)sc2c1)N1CCN(C(=O)c2ccco2)CC1` gave A3G deaminase inactive, beta cell repl inactive, CendR NRP1 mod inactive, APOBEC3A inh inactive, VLA-4 inh inactive and VLA-4 mod pick inactive.

Bioassay records: PubChem, several laboratories
